Results filed as inconclusive are left out. Where a call stands in place of a potency, no number is given. A number with no mark means an inactive call. Calls of active or inactive are those of the source. Calls come from the whole dose curve; as a rule, active = well fitted curve in the direction sought with a large enough effect; inconclusive = small, poorly fitted or top-dose-only effect, or another doubt; inactive = no such curve, though single readings can be large; an effect the other way counts as inactive or inconclusive.
Columns and labels:
[1] = qHTS of pediatric cancer cell lines to identify multiple opportunities for drug repurposing: Primary screen for BT-37 cells (AID 1347094); note: potency is the fitted concentration of half-maximal effect
Outline: (§1)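 Readout: CellTiter-Glo luminescence, 48 h treatment. Controls DMSO (neutral) and bortezomib 2.3 µM final (positive). Potency and efficacy taken from primary-screen concentration-response curves.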

[2] = qHTS of pediatric cancer cell lines to identify multiple opportunities for drug repurposing: Primary screen for NB-EBc1 cells (AID 1347095)
Outline: as §1

[3] = qHTS of pediatric cancer cell lines to identify multiple opportunities for drug repurposing: Primary screen for U-2 OS cells (AID 1347096); note: nearly all actives have a fitted effect of over 50% in size
Outline: (§2)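 Cells (500-1,000/well) in growth media were settled 5 h at 37 degrees C, then given compounds for 48 h. Viability was read as CellTiter-Glo luminescence. Primary runs used MIPE at 11 points (0.78 nM-46 µM) and NPC at 8 points (0.59 nM-46 µM); follow-ups used 11 points.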

[4] = qHTS of pediatric cancer cell lines to identify multiple opportunities for drug repurposing: Primary screen for Saos-2 cells (AID 1347097); note: nearly all actives have a fitted effect of over 40% in size; note: potency is the fitted concentration of half-maximal effect
Outline: as §1

[5] = qHTS of pediatric cancer cell lines to identify multiple opportunities for drug repurposing: Primary screen for SK-N-SH cells (AID 1347098); note: nearly all actives have a fitted effect of over 65% in size; note: potency is the fitted concentration of half-maximal effect
Outline: (§3)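 Cells (500-1,000/well) rested 5 h, then received compounds for 48 h; metabolically active cells were measured by CellTiter-Glo luminescence. Final concentrations spanned up to 46 µM (MIPE, 11-point) or 0.59 nM-46 µM (NPC, 8-point) in primary screens, 11-point in follow-ups.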

[6] = qHTS of pediatric cancer cell lines to identify multiple opportunities for drug repurposing: Primary screen for LAN-5 cells (AID 1347100); note: potency is the fitted concentration of half-maximal effect
Outline: as §2

[7] = qHTS of pediatric cancer cell lines to identify multiple opportunities for drug repurposing: Primary screen for BT-12 cells (AID 1347101); note: nearly all actives have a fitted effect of over 25% in size; note: potency is the fitted concentration of half-maximal effect
Outline: as §3

[8] = qHTS of pediatric cancer cell lines to identify multiple opportunities for drug repurposing: Primary screen for Rh18 cells (AID 1347102); note: nearly all actives have a fitted effect of over 65% in size; note: potency is the fitted concentration of half-maximal effect
Outline: as §2

[9] = qHTS of pediatric cancer cell lines to identify multiple opportunities for drug repurposing: Primary screen for RD cells (AID 1347104); note: nearly all actives have a fitted effect of over 55% in size; note: potency is the fitted concentration of half-maximal effect
Outline: as §1

[10] = qHTS of pediatric cancer cell lines to identify multiple opportunities for drug repurposing: Primary screen for MG 63 (6-TG R) cells (AID 1347105); note: nearly all actives have a fitted effect of over 50% in size
Outline: as §1

[11] = qHTS of pediatric cancer cell lines to identify multiple opportunities for drug repurposing: Primary screen for control Hh wild type fibroblast cells (AID 1347106); note: nearly all actives have a fitted effect of over 55% in size; note: potency is the fitted concentration of half-maximal effect
Outline: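 Viability after 48 h compound treatment at 37C, 500-1,000 cells/well, read as ATP luminescence with CellTiter-Glo. Primary screens used 11-point (MIPE, 0.78 nM-46 µM) or 8-point (NPC, 0.59 nM-46 µM) final concentrations; follow-up screens used 11-point dilutions.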

[12] = qHTS of pediatric cancer cell lines to identify multiple opportunities for drug repurposing: Primary screen for Rh30 cells (AID 1347107); note: series mostly up to about 46 µM; nearly all actives have a fitted effect of over 75% in size
Outline: as §2

[13] = qHTS of pediatric cancer cell lines to identify multiple opportunities for drug repurposing: Primary screen for Rh41 cells (AID 1347108); note: nearly all actives have a fitted effect of over 70% in size; note: potency is the fitted concentration of half-maximal effect
Outline: as §1

[14] = qHTS of pediatric cancer cell lines to identify multiple opportunities for drug repurposing: Primary screen for OHS-50 cells (AID 1347103); note: nearly all actives have a fitted effect of over 40% in size; note: potency is the fitted concentration of half-maximal effect
Outline: as §3

[15] = qHTS of pediatric cancer cell lines to identify multiple opportunities for drug repurposing: Primary screen for NB1643 cells (AID 1347099); note: nearly all actives have a fitted effect of over 50% in size
Outline: as §1

| SMILES | Potency [1] | Potency [2] | Potency [3] | Potency [4] | Potency [5] | Potency [6] | Potency [7] | Potency [8] | Potency [9] | Potency [10] | Potency [11] | Potency [12] | Potency [13] | Potency [14] | Potency [15] |
| --- | --- | --- | --- | --- | --- | --- | --- | --- | --- | --- | --- | --- | --- | --- | --- |
| COC(=O)[C@@H]1CC2=CC(=O)CC[C@]2(C)[C@@]23O[C@@H]2C[C@@]2(C)[C@H](CC[C@@]24CCC(=O)O4)[C@@H]13 | inactive | inactive | inactive | inactive | inactive | inactive | inactive | inactive | inactive | inactive | inactive | inactive |  |  |  |
| C[C@H]1C[C@H]2[C@@H]3CCC4=CC(=O)C=C[C@]4(C)[C@@H]3C(=O)C[C@]2(C)[C@@]1(O)C(=O)CO | inactive | inactive | inactive | inactive | inactive | inactive | inactive |  | inactive | inactive | inactive | inactive | inactive |  |  |
| CC1(C)[C@H](O[C@H]2O[C@H](C(=O)O)[C@@H](O)[C@H](O)[C@H]2O[C@@H]2O[C@H](C(=O)O)[C@@H](O)[C@H](O)[C@H]2O)CC[C@@]2(C)[C@H]1CC[C@]1(C)[C@H]2C(=O)C=C2[C@H]3C[C@@](C)(C(=O)O)CC[C@]3(C)CC[C@]21C | inactive | inactive | inactive | inactive | inactive |  | inactive |  | inactive | inactive | inactive | inactive | inactive | inactive |  |
| C[C@H]1O[C@H](O[C@H]2[C@H](O)[C@@H](O)[C@@H](O[C@H]3[C@H](O)[C@@H](O)C(O)O[C@H]3CO)O[C@H]2CO)[C@H](O)[C@@H](O)[C@H]1N[C@H]1C=C(CO)[C@@H](O)[C@H](O)[C@@H]1O (stereo partly drawn) | 1.72 µM (active) | inactive | inactive | 2.35 µM (active) | inactive | 2.35 µM (active) | 2.17 µM (active) | inactive | inactive | inactive | inactive | inactive |  | 2.17 µM (active) |  |
| Cc1cc(-c2nnc3n2CCCCC3)c(C)n1-c1ccccc1 | inactive | inactive | inactive | inactive | inactive |  | inactive | inactive | inactive | inactive | inactive |  | inactive |  | inactive |
| O=C(CN1C(=O)C2(CCCC2)NC[C@H]1c1cc(F)cc(F)c1)Nc1ccc2c(c1)C[C@@]1(C2)C(=O)Nc2ncccc21 | inactive | inactive | inactive | inactive | inactive |  | inactive | inactive | inactive | inactive | inactive | inactive | inactive | inactive | inactive |
| c1cc(N[C@@H]2CCNC2)nc(-c2cnc3ccc(-c4cn[nH]c4)cn23)c1 | 19.3 µM (active) | inactive | inactive | 18.7 µM (active) | 24.1 µM (active) | 11.8 µM (active) | 17.2 µM (active) | 20.9 µM (active) | 16.6 µM (active) |  | 23.5 µM (active) | inactive | 16.6 µM (active) | 19.3 µM (active) |  |

Source: PubChem BioAssay (NCATS)
